Source: ChEMBL document CHEMBL1961873, “Compounds: GSK PKIS; Assays: Nanosyn kinase panel” (2012)

target: Casein kinase I isoform gamma-2 (Homo sapiens) (UniProt P78368); conditions: at 0.1 µM
Sequence (P78368 whole entry, looked up, canonical isoform): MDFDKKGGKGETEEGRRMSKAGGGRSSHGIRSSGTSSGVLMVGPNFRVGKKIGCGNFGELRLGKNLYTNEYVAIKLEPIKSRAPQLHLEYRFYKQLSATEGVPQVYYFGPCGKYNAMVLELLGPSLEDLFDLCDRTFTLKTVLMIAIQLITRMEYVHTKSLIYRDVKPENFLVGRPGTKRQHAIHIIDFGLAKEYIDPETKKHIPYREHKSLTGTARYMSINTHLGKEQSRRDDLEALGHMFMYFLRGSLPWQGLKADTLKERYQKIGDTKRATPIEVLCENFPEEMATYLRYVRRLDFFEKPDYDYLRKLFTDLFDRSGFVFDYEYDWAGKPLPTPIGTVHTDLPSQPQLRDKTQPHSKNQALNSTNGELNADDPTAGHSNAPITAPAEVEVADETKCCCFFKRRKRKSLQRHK

Row | SMILES | inhibition [%]
1 | COc1cc(/C=N/Nc2ncnc3[nH]ncc23)ccc1O | 4.88
2 | COc1cc(Nc2nccc(Nc3ccc4c(C)n[nH]c4c3)n2)cc(OC)c1OC | -0.28
3 | COc1cc2c(cc1Nc1nc(Nc3ccsc3C(N)=O)c3cc[nH]c3n1)N(C(=O)CN(C)C)CCC2(C)C | 3.76
4 | CCn1c(-c2nonc2N)nc2c(C#CC(C)(C)O)nc(OC[C@H](N)c3ccccc3)cc21 | 1.71
5 | COC(=O)Nc1nc2ccc(S(=O)(=O)c3ccc(NC(=O)Nc4cc(C(F)(F)F)ccc4F)cc3)cc2[nH]1 | 1.08
6 | N#Cc1c(NC(=O)c2ccc(F)cc2)sc2c1CCCC2 | 0.66
7 | CCn1c(-c2nonc2N)nc2c(C#CC(C)(C)O)ncc(OC3CCNCC3)c21 | 2.46
8 | CCn1c(-c2nonc2N)nc2cnc(Oc3cccc(NC(=O)c4ccc(N(C)C)cc4)c3)cc21 | 1.06
9 | Fc1cccc(COc2ccc(Nc3ncnc4sc(-c5ccco5)cc34)cc2Cl)c1 | 4.05
10 | O=S(=O)(CCNCc1ccc(-c2ccc3ncnc(Nc4ccc(OCc5cccc(F)c5)c(Cl)c4)c3c2)o1)c1ccccc1 | 4.49
11 | COc1cccc(-n2ncc3c(N/N=C/c4ccc(F)cc4)ncnc32)c1 | 3.98
12 | NC(=O)c1sc(-n2cnc3ccc(C(F)(F)F)cc32)cc1OCc1ccccc1Br | 3.03
13 | NS(=O)(=O)c1ccc(N/N=C2\C(=O)Nc3ccc4ncccc4c32)cc1 | 1.41
14 | c1ccc(-c2nc3n(c2-c2ccc4c(c2)OCO4)CCC3)nc1 | 1.64
15 | CCNC(=O)O[C@H]1CN[C@H](C#Cc2cc3ncnc(Nc4ccc(OCc5cccc(F)c5)c(Cl)c4)c3s2)C1 | 1.8
16 | COc1ccc(-c2cc(-c3c[nH]nc3-c3ccccn3)ccn2)cc1 | 3.51
17 | Nc1nc(-c2cccc(Cl)c2)c(-c2ccc3ncccc3n2)s1 | 4.46

Row | SMILES | inhibition [%]
18 | Clc1ccc(-c2nn3ncccc3c2-c2ccnc(Nc3ccccc3)n2)cc1 | 0.23
19 | CCN1CCC(CC(=O)Nc2n[nH]c3nnc(-c4cccc(F)c4F)cc23)CC1 | -0.21
20 | CN1CCC(n2cnc(-c3ccc(F)cc3)c2-c2ccnc(N)n2)CC1 | 1.68
21 | CNC(=O)c1cncc(/C=C/c2ccccc2Cl)c1 | 0.91
22 | CC(C)COC(=O)c1ccc2c(c1)/C(=C/Nc1ccc(S(N)(=O)=O)cc1)C(=O)N2 | -1.09
23 | CCN(CC)S(=O)(=O)c1ccc(OC)c(Nc2ncc(-c3ccccc3)o2)c1 | 0.3
24 | COc1ccc(-c2oc3ncnc(N)c3c2-c2ccc(NC(=O)Nc3cc(C(F)(F)F)ccc3F)cc2)cc1 | 2.18
25 | COc1ccc(CNC(=O)c2ccc(-c3cc(-c4nnc(C)o4)ccc3C)cc2)cc1 | 1.05
26 | CC(C)(CO)CNC(=O)c1ccc2c(c1)/C(=N/Nc1ccc(S(N)(=O)=O)cc1)C(=O)N2 | 0.93
27 | Cc1cccc2c1NC(=O)/C2=N\Nc1ccc(S(N)(=O)=O)cc1 | 1.59
28 | Cc1ccc2c(-c3ccnc(Nc4ccccc4)n3)c(-c3ccc(F)cc3)nn2n1 | 5.54
29 | CNC(=O)c1cccc(C#Cc2cncnc2Nc2ccc(OCc3cccc(F)c3)c(Cl)c2)c1 | 1.23
30 | c1cc(-c2cnn3nc(N4CCOCC4)ccc23)nc(NC2CC2)n1 | 3.35
31 | FC(F)(F)c1cccc(-c2nn3ncccc3c2-c2ccnc(Nc3ccc4c(c3)OCCO4)n2)c1 | 1.92
32 | CC1=C(C(=O)Nc2cc(Cl)c3[nH]ncc3c2)C(c2ccc(C(F)(F)F)cc2)CC(=O)N1 (stereo not drawn) | 2.31
33 | COc1cc(N2CCN(C(C)C)CC2)ccc1Nc1nc(Nc2ccc(F)cc2C(N)=O)c2cc[nH]c2n1 | 7.97
34 | O=C(Nc1n[nH]c2cc(-c3ccc(F)cc3)ccc12)C1CC1 | 2.45

target: Casein kinase I isoform gamma-2 (Homo sapiens) (UniProt P78368); conditions: at 1 µM

Row | SMILES | inhibition [%]
35 | COc1cc(/C=N/Nc2ncnc3[nH]ncc23)ccc1O | 25.1
36 | COc1cc(Nc2nccc(Nc3ccc4c(C)n[nH]c4c3)n2)cc(OC)c1OC | 9.2
37 | COc1cc2c(cc1Nc1nc(Nc3ccsc3C(N)=O)c3cc[nH]c3n1)N(C(=O)CN(C)C)CCC2(C)C | 20.6
38 | CCn1c(-c2nonc2N)nc2c(C#CC(C)(C)O)nc(OC[C@H](N)c3ccccc3)cc21 | 5.45
39 | COC(=O)Nc1nc2ccc(S(=O)(=O)c3ccc(NC(=O)Nc4cc(C(F)(F)F)ccc4F)cc3)cc2[nH]1 | 2.81
40 | N#Cc1c(NC(=O)c2ccc(F)cc2)sc2c1CCCC2 | 0.5
41 | CCn1c(-c2nonc2N)nc2c(C#CC(C)(C)O)ncc(OC3CCNCC3)c21 | 3.98
42 | CCn1c(-c2nonc2N)nc2cnc(Oc3cccc(NC(=O)c4ccc(N(C)C)cc4)c3)cc21 | 1.09
43 | Fc1cccc(COc2ccc(Nc3ncnc4sc(-c5ccco5)cc34)cc2Cl)c1 | 4.82
44 | O=S(=O)(CCNCc1ccc(-c2ccc3ncnc(Nc4ccc(OCc5cccc(F)c5)c(Cl)c4)c3c2)o1)c1ccccc1 | 5.75
45 | COc1cccc(-n2ncc3c(N/N=C/c4ccc(F)cc4)ncnc32)c1 | 4.65
46 | NC(=O)c1sc(-n2cnc3ccc(C(F)(F)F)cc32)cc1OCc1ccccc1Br | 4.58
47 | NS(=O)(=O)c1ccc(N/N=C2\C(=O)Nc3ccc4ncccc4c32)cc1 | 7.05
48 | c1ccc(-c2nc3n(c2-c2ccc4c(c2)OCO4)CCC3)nc1 | 1.81
49 | CCNC(=O)O[C@H]1CN[C@H](C#Cc2cc3ncnc(Nc4ccc(OCc5cccc(F)c5)c(Cl)c4)c3s2)C1 | 2.86
50 | COc1ccc(-c2cc(-c3c[nH]nc3-c3ccccn3)ccn2)cc1 | 5.19
51 | Nc1nc(-c2cccc(Cl)c2)c(-c2ccc3ncccc3n2)s1 | 13.7

Row | SMILES | inhibition [%]
52 | Clc1ccc(-c2nn3ncccc3c2-c2ccnc(Nc3ccccc3)n2)cc1 | 1.83
53 | CCN1CCC(CC(=O)Nc2n[nH]c3nnc(-c4cccc(F)c4F)cc23)CC1 | -0.19
54 | CN1CCC(n2cnc(-c3ccc(F)cc3)c2-c2ccnc(N)n2)CC1 | 4.69
55 | CNC(=O)c1cncc(/C=C/c2ccccc2Cl)c1 | -0.77
56 | CC(C)COC(=O)c1ccc2c(c1)/C(=C/Nc1ccc(S(N)(=O)=O)cc1)C(=O)N2 | 14.2
57 | CCN(CC)S(=O)(=O)c1ccc(OC)c(Nc2ncc(-c3ccccc3)o2)c1 | -0.29
58 | COc1ccc(-c2oc3ncnc(N)c3c2-c2ccc(NC(=O)Nc3cc(C(F)(F)F)ccc3F)cc2)cc1 | 1.65
59 | COc1ccc(CNC(=O)c2ccc(-c3cc(-c4nnc(C)o4)ccc3C)cc2)cc1 | 0.62
60 | CC(C)(CO)CNC(=O)c1ccc2c(c1)/C(=N/Nc1ccc(S(N)(=O)=O)cc1)C(=O)N2 | 3.6
61 | Cc1cccc2c1NC(=O)/C2=N\Nc1ccc(S(N)(=O)=O)cc1 | 2.46
62 | Cc1ccc2c(-c3ccnc(Nc4ccccc4)n3)c(-c3ccc(F)cc3)nn2n1 | 36.6
63 | CNC(=O)c1cccc(C#Cc2cncnc2Nc2ccc(OCc3cccc(F)c3)c(Cl)c2)c1 | 1.26
64 | c1cc(-c2cnn3nc(N4CCOCC4)ccc23)nc(NC2CC2)n1 | 10.4
65 | FC(F)(F)c1cccc(-c2nn3ncccc3c2-c2ccnc(Nc3ccc4c(c3)OCCO4)n2)c1 | 3.28
66 | CC1=C(C(=O)Nc2cc(Cl)c3[nH]ncc3c2)C(c2ccc(C(F)(F)F)cc2)CC(=O)N1 (stereo not drawn) | 3.61
67 | COc1cc(N2CCN(C(C)C)CC2)ccc1Nc1nc(Nc2ccc(F)cc2C(N)=O)c2cc[nH]c2n1 | 40.8
68 | O=C(Nc1n[nH]c2cc(-c3ccc(F)cc3)ccc12)C1CC1 | 3.16
